The list is not random: actives were taken first. Their share in the collection is about 7.6%.
Giardia killer: Small Molecules that selectively kill Giardia lamblia: qHTS | Giardia lamblia trophozoite viability | activity change, % at 7.66 µM, hits read low | 0.15% of 340,000 active | AID 540267, 2011; in the data active = activity change below about -80%; inconclusive = between about -30% and that limit;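 also: parasites exposed to compound for two days anaerobically before the ATP read; % is scaled to controls: 0 for no effect and ±100 for the full control effect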
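Compounds were tested on trophozoites seeded at 100 cells/well and held 48 hrs at 37 deg C anaerobically. An ATP-based luminescent kit measured the remaining live cells.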
BRCA1 expr act: qHTS Assay to Identify Small Molecule Activators of BRCA1 Expression. MCF7-BRCA1-FFLuc reporter, luminescence, 48 h; response scale: scaled: vehicle 0%, 10 µM genistein 100%. Potency, µM (doses to about 46.1 µM), inactives show at the highest dose activation, usual class: activators. 1.1% of 380,000 active; also: potency is read from the fitted curve at half-maximal effect; nearly all actives have a fitted effect of over 80% in size
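MCF7 cells carrying a BRCA1-firefly luciferase reporter (2000 cells/well, phenol-red free MEM) were attached for 2 h at 37 °C, then given compounds for 48 h. Luminescence was read 15 min after luciferase reagent; activity normalized to genistein (10 microM) and DMSO.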
p53 reactivator: qHTS assay for re-activators of p53 using a Luc reporter. H1299 p53-A138V BP100-luciferase reporter, luminescence, 24 h. Potency, µM (titrated, usually from 92.2 µM), without a hit: top-dose activity change, positive = activation, usual class: activators. 0.063% of 320,000 active; also: potency is read from the fitted curve at half-maximal effect; % of control where 0% means no effect; nearly all actives have a fitted effect of over 45% in size
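H1299 (p53-null), stable ts p53-A138V + BP100-Luc; 1000 cells/well, Opti-MEM/10% FBS; cpd 4 pt, 1:5; 24 h, 37 deg C, 5% CO2; detection reagent 10 min RT; luminescence.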
RORg inh: qHTS for inhibitors of ROR gamma transcriptional activity; 5.4% of 310,000 active; Potency, µM (titrated, usually from 53.6 µM), without a hit: top-dose activity change, negative = inhibition, actives largely listed as inhibitors; Nuclear receptor ROR-gamma (Mus musculus), P51450; Drosophila S2 Gal4-RORgamma UAS-luciferase reporter, 20 h; also: potency is read from the fitted curve at half-maximal effect; % is scaled to controls: 0 for no effect and ±100 for the full control effect; nearly all actives have a fitted effect of over 60% in size
Target sequence (P51450 whole entry, looked up, the tested form may be a part): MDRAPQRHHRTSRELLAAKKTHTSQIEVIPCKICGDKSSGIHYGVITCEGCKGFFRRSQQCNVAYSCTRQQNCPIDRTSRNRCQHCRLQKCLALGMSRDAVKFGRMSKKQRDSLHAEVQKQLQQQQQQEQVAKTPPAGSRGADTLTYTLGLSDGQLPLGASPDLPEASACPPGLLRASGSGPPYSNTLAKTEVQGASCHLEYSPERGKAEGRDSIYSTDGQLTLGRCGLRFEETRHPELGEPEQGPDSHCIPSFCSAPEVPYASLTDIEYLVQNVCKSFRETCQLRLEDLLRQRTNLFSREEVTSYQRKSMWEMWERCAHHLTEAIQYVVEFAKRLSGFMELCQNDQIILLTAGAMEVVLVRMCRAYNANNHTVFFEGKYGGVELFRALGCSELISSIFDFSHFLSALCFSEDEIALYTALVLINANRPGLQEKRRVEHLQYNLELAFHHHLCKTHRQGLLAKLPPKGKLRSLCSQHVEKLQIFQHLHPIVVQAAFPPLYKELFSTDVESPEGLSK
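Schneider cells (Drosophila), stable Gal4 DBD–ROR gamma + UAS-luc; 1 hr cmpd preincubation; Cu2+ induction 700 uM final; 20 hr ambient; luminescence.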
ELG1 repair inh: qHTS screen for small molecules that inhibit ELG1-dependent DNA repair in human embryonic kidney (HEK293T) cells expressing luciferase-tagged ELG1; HEK293T ELG1-luciferase reporter, luminescence, 16 h; DNA damage induced by 5-fluorouridine; Potency, µM (series often up to 46.1 µM), without a hit: at the top dose activity change, negative = inhibition, usual class: inhibitors; 2.3% of 330,000 active; AID 504467, 2011; also: potency is read from the fitted curve at half-maximal effect; % is scaled to controls: 0 for no effect and ±100 for the full control effect; nearly all actives have a fitted effect of over 55% in size
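HEK293T cells expressing luciferase-tagged ELG1 (2,000/well) received 5-Fluorouridine plus compound or DMSO for 16 hr at 37 °C. Luciferase was read by ONE-Glo luminescence after 30 min at room temperature.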
VP16 counter: VP16 counterscreen qHTS for inhibitors of ROR gamma transcriptional activity; Drosophila S2 Gal4-VP16 UAS-luciferase, luminescence, 20 h; Potency, µM (series often up to 53.6 µM), for the others: at the top dose activity, negative = inhibition, most hits filed as inhibitors; 3.5% of 310,000 active; AID 2546, 2010;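 also: Gal4-VP16 expression switched on by copper sulfate through the metallothionein promoter; potency is read from the fitted curve at half-maximal effect; % is scaled to controls: 0 for no effect and ±100 for the full control effect; nearly all actives have a fitted effect of over 50% in size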
* hit, by the source's call; ? = inconclusive; . = not tested or not shown; [ ] = dose if it differs, or a comment. Unless noted, calls follow the shape of the dose curve; as a rule, active = well fitted curve in the direction sought with a large enough effect; inconclusive = small, poorly fitted or top-dose-only effect, or another doubt; inactive = no such curve, though single readings can be large; an effect the other way counts as inactive or inconclusive.

SMILES	Giardia killer	BRCA1 expr act	p53 reactivator	RORg inh	ELG1 repair inh	VP16 counter
Cc1nc(N2CCOCC2)c2nc(-c3ccccc3)n(CCN3CCCC3)c2n1	.	.	.	-5%	.	2%
O=c1cccccc1NN=C1CCCCCC1	-16	10µM*	?	-8%	?	-1%
CC(C)(C)c1ccc(-c2noc(CCC(=O)Nc3cccnc3)n2)cc1	3	?	13%	0.063µM*	-4%	?
CCOC(=O)c1ccc(NC(=O)CSc2nc(C)nc3c2c(=O)n(C)c(=O)n3C)cc1	-21	24%	4%	0%	-8%	12%
CCOC(=O)C1(Nc2nccs2)Sc2ccccc2NC1=O (centres undefined)	-6	-87%	-12%	0%	7.3µM*	-5%
COc1ccc(N(CC(=O)Nc2ccc3c(c2)OCO3)S(=O)(=O)c2ccccc2)cc1OC	-1	0%	-3%	2%	?	1%
COc1ccc(NC(=O)Cc2ccccc2)cn1	-20	6%	0%	23%	8%	4%
CC(=O)c1cccc(NC(=S)NC(=O)Cc2ccc(Cl)cc2)c1	35	28%	.	10µM*	0%	?
CCOC(=O)c1ccc(CNC(=O)C2CCC(=O)N(Cc3cccc(OC)c3)C2)o1 (centres undefined)	4	-5%	12%	3%	-1%	1%
c1ccc(COc2ccc(CNCc3cccnc3)cc2)cc1	13	10µM*	-3%	-1%	-12%	16%
COCC(C)N=C1NN=C(c2ccc(NC(C)=O)cc2)CS1 (centres undefined)	5	32%	-1%	?	?	25%
Cn1c(-c2ccc(-c3ccccc3)cc2)c[nH]c1=S	-4	69%	26%	0.79µM*	?	2.2µM*
O=C(NNC1=Nc2ccccc2SC1)c1cccc([N+](=O)[O-])c1	10	-71%	2%	?	16µM*	-26%
Cc1nnsc1C(=O)N1CCCC1(C)C(=O)O (centres undefined)	.	9%	.	.	.	.
O=C(Nc1ccc(NC(=O)c2ccco2)nc1)c1cccc(F)c1	-3	?	?	-7%	?	-10%
O=c1[nH]c(=O)n(Cc2ccco2)c2c1C(C(F)(F)F)(C(F)(F)F)N=C(CCC1CCCCC1)N2	-6	0%[1.84 µM]	3%	-7%	?	?
N#C/C(=C(/O)c1cccs1)c1nc2ccccc2[nH]1	-27	-6%	0%	?	-4%	?
Cc1ccc(OCCn2c(=O)sc3ccccc32)cc1	-10	5.6µM*	?	9%	?	-9%
N#Cc1cn(Cc2cccc(Cl)c2)c2ccccc12	-2	-30%	-10%	-28%	-1%	10%
Cc1ccccc1N=Nc1ccc(O)c2ncccc12	-23	-94%	?	0.63µM*	?	0.89µM*
Cc1ccc(NC(=O)/C=C/c2ccc(S(=O)(=O)N3CCOCC3)cc2)cc1S(=O)(=O)N(C)C	-2	-75%	.	.	.	.
COc1cccc(C2CC(c3cccs3)Nc3ncnn32)c1 (centres undefined)	-10	-11%	-5%	-8%	3%	-29%
O=[N+]([O-])c1cc(/C=N/n2c(-c3ccncc3)n[nH]c2=S)ccc1Cl	13	-15%	10%	-16%	12%	-13%
Cc1onc(-c2ccccc2)c1C(=O)N/N=C/c1cn(C)c2ccccc12	-7	-16%	2%	11µM*	?	?
Cc1ccc(C)c(OCCCCCn2ccnc2)c1	0	-25%	-1%	8.9µM*	0%	-30%
SMILES	Giardia killer	BRCA1 expr act	p53 reactivator	RORg inh	ELG1 repair inh	VP16 counter
CCn1c(SCC(=O)NC2CC2)nnc1C(C)Oc1ccccc1 (centres undefined)	57	-22%	-4%	-45%	1%	0%
CCN(CC)CCn1c(=S)[nH]c2ccc(Cl)cc2c1=O	7	-7%	0%	?	0%	?
Cc1cc(O)ccc1NC(=S)NC(=O)c1cncc(Br)c1	-16	-20%	?	0.79µM*	-8%	0.56µM*
Cc1ccc(S(=O)(=O)Nc2cccc3ncccc23)s1	-1	-83%	-58%	0.28µM*	?	0.56µM*
CCCCN(C)C(=S)Nc1ccc(Oc2ccccc2)cc1	16	5%	7%	11µM*	7%	?
O=[N+]([O-])c1nccn1CCCCCCN1CCOCC1	.	-1%	.	.	.	.
CN(C)CCNC(=S)Nc1ccccc1Cl	6	3%	-7%	-27%	12%	-8%
O=C(CSc1nc2ccccc2s1)Nc1cc(S(=O)(=O)N2CCOCC2)ccc1Cl	-15	-15%	-2%	30%	23µM*	-2%
O=S(=O)(Nc1ccccc1O)c1cccc2cccnc12	-15	-4%	-2%	-37%	?	-8%
O=C(CSc1nc(=O)n(CCCN2CCOCC2)c2c1CCC2)Nc1cccc(F)c1	6	-10%	-1%	.	-2%	.
Cc1ccc(C(=O)C=CNNC(=O)c2ccccc2)cc1	-18	75%	.	13µM*	?	7.1µM*
CC(C)[C@H](NC(=O)c1c(F)cccc1F)C(=O)N1CCN(c2ccc(F)cc2)CC1	-1	-12%	1%	0%	?	11%
CC(C)(C)C(=O)NC(=S)N1CCc2ccccc21	-15	-15%	?	5µM*	-7%	?
CC(C)c1nc(=S)c2ccccc2[nH]1	-5	-1%	-9%	5.6µM*	8%	10µM*
O=C(Cn1nc(-c2ccccc2)c2ccccc2c1=O)Nc1ccccn1	3	28%	27%	?	1%	-3%
Cc1ccc(NC(=S)NNC(C)(C)C)cc1	8	25%	17%	?	-3%	0.25µM*
COc1ccc(-c2cc(=O)[nH]c3ccccc23)cc1	-6	-40%	1%	.	5%	.
Cc1ccccc1OCC(=O)N/N=C/c1cccn1C	18	4%	4%	8.9µM*	-6%	0%
CCOc1cc(N2CCOCC2)c(OCC)cc1NC(=O)CSc1ccccc1C(=O)O	-3	-23%	5%	.	-2%	.
